Reference: ChEMBL document CHEMBL3988442, “University of Dundee, Small-Polar-MMV Screening Library” (2021)
For part of these data: Measured potencies and affinities stand elsewhere.

What was measured:
Parameters in all cases: scale not given: direction of the effect not stated beside the values
[1] = target: Protein translocase subunit SecA (Escherichia coli (strain K12)) (UniProt P10408); assay: Assay to Identify E. coli SecA ATPase Inhibitors; type: functional; conditions: 30 µM
[2] = target: T1, Ubiquitin-activating enzyme e1, putative (Leishmania donovani (strain BPK282A1)) (UniProt E9BSI1); assay: Leishmania donovani Ubiquitin Activating Enzyme (LdE1); type: functional; conditions: 30 µM
T1 sequence (whole entry): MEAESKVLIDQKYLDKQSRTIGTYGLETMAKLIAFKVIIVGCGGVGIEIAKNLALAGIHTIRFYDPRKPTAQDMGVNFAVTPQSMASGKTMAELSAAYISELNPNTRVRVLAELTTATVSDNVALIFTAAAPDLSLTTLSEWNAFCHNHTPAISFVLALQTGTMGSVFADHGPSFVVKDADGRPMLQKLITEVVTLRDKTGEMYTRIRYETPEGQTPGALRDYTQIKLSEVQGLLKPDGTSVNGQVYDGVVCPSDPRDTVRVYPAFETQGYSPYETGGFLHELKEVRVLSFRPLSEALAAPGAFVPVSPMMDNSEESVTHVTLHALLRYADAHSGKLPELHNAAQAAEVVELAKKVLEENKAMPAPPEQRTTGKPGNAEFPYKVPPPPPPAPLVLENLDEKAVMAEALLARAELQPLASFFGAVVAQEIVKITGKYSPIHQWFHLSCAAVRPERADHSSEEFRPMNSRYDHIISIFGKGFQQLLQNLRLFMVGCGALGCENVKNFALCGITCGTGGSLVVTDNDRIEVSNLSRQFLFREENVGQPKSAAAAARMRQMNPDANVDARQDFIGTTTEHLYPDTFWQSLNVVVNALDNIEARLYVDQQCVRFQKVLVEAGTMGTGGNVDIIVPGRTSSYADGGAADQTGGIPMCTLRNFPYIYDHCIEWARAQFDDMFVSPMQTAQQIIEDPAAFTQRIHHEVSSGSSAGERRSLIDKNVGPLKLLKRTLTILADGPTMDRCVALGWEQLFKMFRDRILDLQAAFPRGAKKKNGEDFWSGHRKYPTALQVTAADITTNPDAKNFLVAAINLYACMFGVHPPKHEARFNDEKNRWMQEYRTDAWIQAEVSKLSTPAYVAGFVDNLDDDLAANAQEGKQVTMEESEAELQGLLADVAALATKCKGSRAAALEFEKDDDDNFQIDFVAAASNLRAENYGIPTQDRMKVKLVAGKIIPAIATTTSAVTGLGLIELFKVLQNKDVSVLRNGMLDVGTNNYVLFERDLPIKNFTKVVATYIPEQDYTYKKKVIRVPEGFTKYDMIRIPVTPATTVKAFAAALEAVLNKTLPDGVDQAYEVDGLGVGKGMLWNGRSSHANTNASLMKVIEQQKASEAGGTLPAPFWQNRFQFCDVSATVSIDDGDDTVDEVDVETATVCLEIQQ

[3] = target: T2, Aspartate--tRNA(Asp/Asn) ligase (Mycobacterium tuberculosis (strain ATCC 25618 / H37Rv)) (UniProt P9WFW3); assay: Assay for Asp RNA synthetase-1 from Mycobacterium tuberculosis; type: functional; conditions: 30 µM; further: in the data most compounds retested in dose-response had high values
T2 sequence (whole entry): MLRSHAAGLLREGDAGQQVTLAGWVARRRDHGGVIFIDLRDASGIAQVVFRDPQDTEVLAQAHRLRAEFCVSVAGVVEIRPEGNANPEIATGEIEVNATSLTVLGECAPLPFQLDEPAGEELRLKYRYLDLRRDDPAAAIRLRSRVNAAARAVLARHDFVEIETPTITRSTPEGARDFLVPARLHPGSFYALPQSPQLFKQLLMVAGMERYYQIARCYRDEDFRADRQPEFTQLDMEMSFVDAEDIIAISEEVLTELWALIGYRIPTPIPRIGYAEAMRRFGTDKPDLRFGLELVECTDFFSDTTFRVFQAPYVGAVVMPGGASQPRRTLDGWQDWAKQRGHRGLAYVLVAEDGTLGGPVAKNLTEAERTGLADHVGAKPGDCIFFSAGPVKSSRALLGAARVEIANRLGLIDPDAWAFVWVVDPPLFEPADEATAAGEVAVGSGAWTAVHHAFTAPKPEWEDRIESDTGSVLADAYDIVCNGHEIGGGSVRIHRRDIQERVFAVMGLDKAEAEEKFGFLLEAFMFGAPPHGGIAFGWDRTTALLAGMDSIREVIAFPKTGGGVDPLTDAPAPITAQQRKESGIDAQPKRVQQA

[4] = target: Sialic acid-binding Ig-like lectin 9 (Homo sapiens) (UniProt Q9Y336); assay: Hs-Siglec9 ALPHAscreen SOP 20170721; conditions: 10 µM
Sialic acid-binding Ig-like lectin 9 (Homo sapiens), sequence (Q9Y336 whole entry): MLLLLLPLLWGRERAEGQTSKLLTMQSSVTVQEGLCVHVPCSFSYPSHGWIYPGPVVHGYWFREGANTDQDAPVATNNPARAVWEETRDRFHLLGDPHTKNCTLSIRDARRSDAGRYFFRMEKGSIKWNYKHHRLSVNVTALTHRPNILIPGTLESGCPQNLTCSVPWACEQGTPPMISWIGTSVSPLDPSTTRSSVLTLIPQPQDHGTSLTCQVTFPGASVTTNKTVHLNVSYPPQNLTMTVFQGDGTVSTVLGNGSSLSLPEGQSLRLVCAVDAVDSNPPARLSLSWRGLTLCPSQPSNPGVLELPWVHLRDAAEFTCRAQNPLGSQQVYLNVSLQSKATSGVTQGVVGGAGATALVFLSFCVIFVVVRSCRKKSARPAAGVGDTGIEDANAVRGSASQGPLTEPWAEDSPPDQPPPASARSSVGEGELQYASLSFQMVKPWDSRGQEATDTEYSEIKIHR

Trypanosoma cruzi = assay: Trypanosoma cruzi phosphomannomutase and mannose-1-phosphate guanylyltransferase assay; type: functional; conditions: 10 µM
[5] = target: T3, Arginase-2, mitochondrial (Homo sapiens) (UniProt P78540); assay: in vitro enzyme assay to detect the production of urea directly proportional to the activity of Arginase II; type: functional; conditions: 33.3 µM; further: in the data most compounds retested in dose-response had high values
T3 sequence (whole entry): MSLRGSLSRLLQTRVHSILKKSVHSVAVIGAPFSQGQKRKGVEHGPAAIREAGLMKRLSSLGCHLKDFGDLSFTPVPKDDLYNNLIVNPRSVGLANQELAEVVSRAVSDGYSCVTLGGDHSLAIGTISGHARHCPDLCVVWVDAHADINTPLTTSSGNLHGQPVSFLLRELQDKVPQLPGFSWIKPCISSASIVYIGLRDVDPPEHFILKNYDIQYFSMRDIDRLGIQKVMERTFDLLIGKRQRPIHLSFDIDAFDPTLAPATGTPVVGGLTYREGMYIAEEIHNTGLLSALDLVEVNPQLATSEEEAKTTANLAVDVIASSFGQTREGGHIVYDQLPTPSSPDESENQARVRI

[6] = target: T4, Proteasome subunit beta (Trypanosoma cruzi) (UniProt O96673); assay: Trypanosoma cruzi proteasome chymotrypsin-like activity (TcProtChymo) assay.; further: in the data most compounds retested in dose-response had high values; type: functional; conditions: 9.37 µM
T4 sequence (whole entry): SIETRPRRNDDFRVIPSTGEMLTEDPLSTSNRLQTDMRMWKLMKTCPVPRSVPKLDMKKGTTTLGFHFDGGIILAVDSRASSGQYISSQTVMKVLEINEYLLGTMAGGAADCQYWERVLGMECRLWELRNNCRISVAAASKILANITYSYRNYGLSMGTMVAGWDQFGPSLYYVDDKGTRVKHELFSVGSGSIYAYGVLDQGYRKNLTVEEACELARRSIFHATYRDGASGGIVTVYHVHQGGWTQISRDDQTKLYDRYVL

Homo sapiens = species: Homo sapiens; assay: To identify inhibition of the IFN signalling (Jak-Stat) pathway via expression of an eGFP reporter gene under the control of an IFN-stimulated response element (ISRE) containing MxA promoter.; type: functional; conditions: 30 µM
[7] = target: Shiga toxin 2 (Escherichia coli O157:H7) (UniProt P09385+P09386); assay: E. coli 0.157:H7 Shiga Toxin SOP - stx2 screening assay; type: functional; conditions: 30 µM
[8] = target: T5, Tyrosyl-tRNA synthetase, putative (Trypanosoma cruzi (strain CL Brener)) (UniProt Q4DSP6); assay: Trypanosoma cruzi tyrosyl tRNA synthetase (TcYRS) _High Tyrosine SOP; type: functional; conditions: 30 µM; further: in the data most compounds retested in dose-response had high values
T5 sequence (whole entry): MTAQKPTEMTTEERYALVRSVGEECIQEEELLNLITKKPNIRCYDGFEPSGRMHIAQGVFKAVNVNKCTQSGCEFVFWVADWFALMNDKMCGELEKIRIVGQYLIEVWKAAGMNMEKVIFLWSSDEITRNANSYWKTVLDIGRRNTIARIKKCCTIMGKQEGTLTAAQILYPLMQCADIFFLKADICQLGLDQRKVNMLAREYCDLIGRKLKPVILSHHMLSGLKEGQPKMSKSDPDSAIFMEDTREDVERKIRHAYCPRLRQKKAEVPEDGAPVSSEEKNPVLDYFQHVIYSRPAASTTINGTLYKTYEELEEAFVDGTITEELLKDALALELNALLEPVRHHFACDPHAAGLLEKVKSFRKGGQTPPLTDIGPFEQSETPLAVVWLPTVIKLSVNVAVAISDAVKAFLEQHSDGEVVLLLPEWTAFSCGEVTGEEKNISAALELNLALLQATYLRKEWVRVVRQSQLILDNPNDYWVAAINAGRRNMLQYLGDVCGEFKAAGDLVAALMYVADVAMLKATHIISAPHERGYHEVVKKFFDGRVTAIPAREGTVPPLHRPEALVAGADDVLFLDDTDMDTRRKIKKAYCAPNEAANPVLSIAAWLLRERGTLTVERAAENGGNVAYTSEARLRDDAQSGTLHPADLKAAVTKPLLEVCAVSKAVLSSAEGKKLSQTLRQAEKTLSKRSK

[9] = target: T5, Tyrosyl-tRNA synthetase, putative (Trypanosoma cruzi (strain CL Brener)); assay: Trypanosoma cruzi tyrosyl tRNA synthetase (TcYRS) SOP; type: functional; conditions: 30 µM
[10] = target: Chromo domain-containing protein 1 (Saccharomyces cerevisiae (strain ATCC 204508 / S288c) (Baker's yeast)) (UniProt P32657); assay: ScCHD-1 Enzyme Inhibition Assay; type: functional; conditions: 30 µM; further: in the data most compounds retested in dose-response had high values
Chromo domain-containing protein 1 (Saccharomyces cerevisiae (strain ATCC 204508 / S288c) (Baker's yeast)), sequence (P32657 whole entry, the tested form may be a part): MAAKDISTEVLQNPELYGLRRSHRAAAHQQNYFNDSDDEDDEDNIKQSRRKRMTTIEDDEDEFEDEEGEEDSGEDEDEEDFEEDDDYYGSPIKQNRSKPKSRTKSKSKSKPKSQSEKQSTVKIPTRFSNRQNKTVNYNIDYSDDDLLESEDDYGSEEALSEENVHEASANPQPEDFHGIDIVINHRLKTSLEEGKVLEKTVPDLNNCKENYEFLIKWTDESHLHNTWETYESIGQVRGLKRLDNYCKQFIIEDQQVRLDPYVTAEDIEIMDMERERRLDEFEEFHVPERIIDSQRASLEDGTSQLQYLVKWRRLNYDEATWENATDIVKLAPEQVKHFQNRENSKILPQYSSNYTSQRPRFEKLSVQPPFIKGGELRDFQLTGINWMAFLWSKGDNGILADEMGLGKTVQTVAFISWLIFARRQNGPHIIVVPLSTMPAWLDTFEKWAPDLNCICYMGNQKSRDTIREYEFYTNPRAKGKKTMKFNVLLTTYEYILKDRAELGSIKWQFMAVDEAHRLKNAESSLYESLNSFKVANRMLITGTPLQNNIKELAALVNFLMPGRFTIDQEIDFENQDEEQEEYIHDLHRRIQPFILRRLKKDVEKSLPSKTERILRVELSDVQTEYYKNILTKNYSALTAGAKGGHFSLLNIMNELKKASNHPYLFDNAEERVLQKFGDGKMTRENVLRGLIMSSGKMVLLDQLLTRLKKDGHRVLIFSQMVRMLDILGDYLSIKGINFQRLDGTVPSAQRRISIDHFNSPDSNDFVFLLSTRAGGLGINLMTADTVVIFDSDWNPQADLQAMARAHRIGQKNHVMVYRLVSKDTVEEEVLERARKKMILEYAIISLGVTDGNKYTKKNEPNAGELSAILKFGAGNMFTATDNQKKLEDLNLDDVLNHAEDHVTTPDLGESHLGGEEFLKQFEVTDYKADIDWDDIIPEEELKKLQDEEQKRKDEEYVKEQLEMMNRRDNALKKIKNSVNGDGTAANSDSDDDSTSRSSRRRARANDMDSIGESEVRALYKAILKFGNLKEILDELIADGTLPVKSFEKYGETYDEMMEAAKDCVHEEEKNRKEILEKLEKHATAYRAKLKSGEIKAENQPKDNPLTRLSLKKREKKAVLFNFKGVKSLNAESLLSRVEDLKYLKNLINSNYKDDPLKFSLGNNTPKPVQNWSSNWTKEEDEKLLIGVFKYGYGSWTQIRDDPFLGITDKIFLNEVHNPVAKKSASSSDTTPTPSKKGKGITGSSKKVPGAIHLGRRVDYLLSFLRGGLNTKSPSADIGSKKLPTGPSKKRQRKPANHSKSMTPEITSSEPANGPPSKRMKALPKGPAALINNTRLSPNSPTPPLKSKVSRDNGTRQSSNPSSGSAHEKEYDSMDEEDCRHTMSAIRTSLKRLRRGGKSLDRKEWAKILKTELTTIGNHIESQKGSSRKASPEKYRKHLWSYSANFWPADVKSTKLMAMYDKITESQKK

[11] = target: AMP-activated protein kinase, AMPK (Homo sapiens) (UniProt P54646+O43741+P54619+Q9UGJ0+Q9Y478+Q13131+Q9UGI9); assay: AMP-dependent Kinase enzyme assay. An in vitro enzyme assay that detects ADP turnover that is directly proportional to AMPK activity. This uses naive AMPK that is activated during the assay with MK-8722; type: functional; conditions: 30 µM

Protein translocase subunit SecA (Escherichia coli (strain K12)), sequence (P10408 whole entry): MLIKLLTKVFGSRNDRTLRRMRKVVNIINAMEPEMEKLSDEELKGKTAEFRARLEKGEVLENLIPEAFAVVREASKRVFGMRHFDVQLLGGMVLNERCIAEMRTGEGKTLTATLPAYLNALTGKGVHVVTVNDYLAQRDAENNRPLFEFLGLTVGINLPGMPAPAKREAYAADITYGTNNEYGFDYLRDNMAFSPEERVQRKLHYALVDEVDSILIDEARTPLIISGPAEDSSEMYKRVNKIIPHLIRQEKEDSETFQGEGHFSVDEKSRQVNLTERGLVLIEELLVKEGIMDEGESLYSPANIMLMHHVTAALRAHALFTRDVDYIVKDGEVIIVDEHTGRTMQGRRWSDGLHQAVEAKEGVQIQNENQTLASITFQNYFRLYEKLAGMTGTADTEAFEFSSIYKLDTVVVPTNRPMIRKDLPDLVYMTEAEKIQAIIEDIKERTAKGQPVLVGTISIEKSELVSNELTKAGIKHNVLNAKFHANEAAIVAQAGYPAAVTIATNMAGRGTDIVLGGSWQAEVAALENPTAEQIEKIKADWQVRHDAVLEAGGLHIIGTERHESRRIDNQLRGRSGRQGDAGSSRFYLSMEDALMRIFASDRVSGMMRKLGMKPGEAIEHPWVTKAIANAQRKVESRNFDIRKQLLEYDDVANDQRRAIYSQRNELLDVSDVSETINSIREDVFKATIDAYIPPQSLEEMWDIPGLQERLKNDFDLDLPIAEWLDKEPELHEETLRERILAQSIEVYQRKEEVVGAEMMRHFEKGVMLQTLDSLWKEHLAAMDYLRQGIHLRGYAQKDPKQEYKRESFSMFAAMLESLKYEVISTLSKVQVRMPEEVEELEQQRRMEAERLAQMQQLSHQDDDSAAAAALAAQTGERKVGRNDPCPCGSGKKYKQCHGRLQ

Row | SMILES | Percent Effect [1] [%] | Percent Effect [2] [%] | Percent Effect [3] [%] | Percent Effect [4] [%] | Percent Effect (Trypanosoma cruzi) [%] | Percent Effect [5] [%] | Percent Effect [6] [%] | Percent Effect (Homo sapiens) [%] | Percent Effect [7] [%] | Percent Effect [8] [%] | Percent Effect [9] [%] | Percent Effect [10] [%] | Percent Effect [11] [%]
1 | CCc1cnc(N2CC3(CCN(Cc4ccsc4)C3)C2)nc1 | -5.86 | 3.9 | 14.2 | -1.39 | -7.3 | 0 | 9.27 | 12.9 | -11 | 8.95 | 2.56 | -4.35 | –
2 | O=C(Nc1cccnc1)[C@@H]1C[C@H]2OCC[C@H]2N(Cc2ccsc2)C1 | -6.23 | 9.09 | -1.88 | 6.98 | 0.487 | -0.81 | 13.7 | 0.767 | -6.35 | 4.74 | 10.3 | -2.28 | –
3 | O=C(C1CC(=O)N(c2ccccc2Br)C1)N1CCC2(CC1)OCCO2 (configuration not stated) | -3.76 | -10.7 | 2.47 | -2.82 | -3.21 | 2.6 | 11.2 | 0.465 | – | 1.64 | 8.64 | -2.41 | -5.79
4 | O=C(NCC(F)(F)F)C1=NOC2(CCCNC2)C1 (configuration not stated) | -8.38 | 3.9 | 1.78 | 4 | -3.21 | -4.86 | 4.15 | -6.57 | 13.8 | 4.74 | 2.56 | -0.335 | –
5 | C[C@@H]1CN(Cc2ccsc2)C[C@]12CCN(Cc1cccnc1)C2=O | -4.41 | 1.3 | -1.62 | 1.42 | -1.69 | 1.37 | -4.03 | 25.2 | -6.36 | 0 | -10 | -0.115 | –
6 | CNCCc1nc2cc(Cl)ccc2[nH]1 | -7.19 | 0 | 0.126 | -5.75 | -7.11 | -3.65 | 5.58 | 5.87 | – | -4.92 | -6.17 | 0.639 | 1.26
